These results are taken from PubChem BioAssay.

A short description of assay [1]: optical density shifts of acrAB sulA E. coli – strain DRC41, OD650, 48 h, E. coli filamentation inducer project, primary screen (AID 1152).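 Further: E. coli MC1000 strain DRC41 lacking acrAB efflux pump and sulA.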 As to conditions: higher = more signal, called active from +8 up or from −8 down.
Assay [2] is described as follows: probe aLefty1 binding on compound microarray – biochemical, small-molecule microarray, 635/667 nm fluorescence, primary screen (AID 1153).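 Further: score merges spot fluorescence with signal-to-noise ratio from the scanned slide images.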 As to conditions: higher = more signal.
A short description of assay [3]: plasmodial surface anion channel blockers, osmotic lysis – cell-based, P. falciparum Indochina, OD700, 1 h, primary screen (AID 1154). As to conditions: P. falciparum Indochina infected RBC osmotic lysis, higher = more signal, called active from +8 up or from −8 down.
A short description of assay [4]: plasmodial surface anion channel blockers, osmotic lysis – cell-based, P. falciparum Indochina, OD700, 2 h, primary screen (AID 1155).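 Further: lysis reports solute entry through the parasite surface anion channel PSAC.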 As to conditions: P. falciparum Indochina infected erythrocytes, higher = more signal, called active from +8 up or from −8 down.
Assay [5] can be described thus: changes in parasitized red cell lysis, either direction – P. falciparum Indochina, OD700, 3 h, PSAC antagonist project, primary screen (AID 1156). As to conditions: P. falciparum-infected erythrocytes, osmotic lysis, higher = more signal, called active from +8 up or from −8 down.
Assay [6] in a line: plasmodial surface anion channel blockers, osmotic lysis – cell-based, P. falciparum Indochina, OD700, 18 h, primary screen (AID 1157). Particulars: P. falciparum Indochina infected erythrocytes, osmotic lysis OD700, 18 h; higher = more signal, called active from +8 up or from −8 down.
A short description of assay [7]: S6 kinase pathway phospho-S6 level changes – cell-based, A549, cytoblot, luminescence, serum-stimulated, primary screen (AID 1158).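 Further: serum-stimulated A549 lung adenocarcinoma cells; signal is phosphorylated S6 detected by cytoblot immunostaining with HRP secondary.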 Particulars: 5 h, higher = more signal.
Assay [8] addresses NADPH oxidase 2 (Homo sapiens) (UniProt P04839). The assay can be described thus: compounds shifting NOX2 Amplex Red fluorescence – cell-based, HEK293-NOX2, PMA-stimulated, NOX inhibitor project, primary screen (AID 1159). Further: test concentration not given here. As to conditions: 45 min, higher = more signal, called active from +8 up or from −8 down.
Assay [9] addresses NADPH oxidase 4 (Homo sapiens) (UniProt Q9NPH5). The assay is described as follows: compounds shifting NOX4 Amplex Red fluorescence – cell-based, HEK293-NOX4, tetracycline-induced, NOX inhibitor project, primary screen (AID 1160). As to conditions: HEK293-NOX4, Amplex Red H2O2 fluorescence, 45 min; higher = more signal, called active from +8 up or from −8 down.
Assay [10] concerns the target NADPH oxidase 5 (Homo sapiens) (UniProt Q96PH1). The assay is described as follows: compounds shifting NOX5 Amplex Red fluorescence – cell-based, HEK293-NOX5, NOX inhibitor project, primary screen (AID 1161). Particulars: HEK293-NOX5, ionomycin, 45 min, higher = more signal.

SMILES strings stand for the structures. “And” between values parts separate entries of the source, which are not always exact repeats. Identical values can stand only once. The source made the active and inactive calls.

Chain of NADPH oxidase 2 (Homo sapiens) (P04839 whole entry, looked up): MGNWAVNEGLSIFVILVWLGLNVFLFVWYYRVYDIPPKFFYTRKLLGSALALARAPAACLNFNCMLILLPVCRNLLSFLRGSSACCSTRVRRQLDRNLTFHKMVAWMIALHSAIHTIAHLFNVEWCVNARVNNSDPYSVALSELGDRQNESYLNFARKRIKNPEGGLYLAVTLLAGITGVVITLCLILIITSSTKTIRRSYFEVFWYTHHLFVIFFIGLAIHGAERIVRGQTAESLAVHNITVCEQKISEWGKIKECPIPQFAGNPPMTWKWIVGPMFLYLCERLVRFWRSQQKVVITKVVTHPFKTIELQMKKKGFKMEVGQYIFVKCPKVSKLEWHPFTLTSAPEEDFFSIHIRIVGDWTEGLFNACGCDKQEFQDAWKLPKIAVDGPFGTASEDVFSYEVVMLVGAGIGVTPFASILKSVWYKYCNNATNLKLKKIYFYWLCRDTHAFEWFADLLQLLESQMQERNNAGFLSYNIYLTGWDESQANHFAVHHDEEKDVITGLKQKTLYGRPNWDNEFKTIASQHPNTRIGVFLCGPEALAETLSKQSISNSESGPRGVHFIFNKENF
Chain of NADPH oxidase 5 (Homo sapiens) (Q96PH1 whole entry, looked up): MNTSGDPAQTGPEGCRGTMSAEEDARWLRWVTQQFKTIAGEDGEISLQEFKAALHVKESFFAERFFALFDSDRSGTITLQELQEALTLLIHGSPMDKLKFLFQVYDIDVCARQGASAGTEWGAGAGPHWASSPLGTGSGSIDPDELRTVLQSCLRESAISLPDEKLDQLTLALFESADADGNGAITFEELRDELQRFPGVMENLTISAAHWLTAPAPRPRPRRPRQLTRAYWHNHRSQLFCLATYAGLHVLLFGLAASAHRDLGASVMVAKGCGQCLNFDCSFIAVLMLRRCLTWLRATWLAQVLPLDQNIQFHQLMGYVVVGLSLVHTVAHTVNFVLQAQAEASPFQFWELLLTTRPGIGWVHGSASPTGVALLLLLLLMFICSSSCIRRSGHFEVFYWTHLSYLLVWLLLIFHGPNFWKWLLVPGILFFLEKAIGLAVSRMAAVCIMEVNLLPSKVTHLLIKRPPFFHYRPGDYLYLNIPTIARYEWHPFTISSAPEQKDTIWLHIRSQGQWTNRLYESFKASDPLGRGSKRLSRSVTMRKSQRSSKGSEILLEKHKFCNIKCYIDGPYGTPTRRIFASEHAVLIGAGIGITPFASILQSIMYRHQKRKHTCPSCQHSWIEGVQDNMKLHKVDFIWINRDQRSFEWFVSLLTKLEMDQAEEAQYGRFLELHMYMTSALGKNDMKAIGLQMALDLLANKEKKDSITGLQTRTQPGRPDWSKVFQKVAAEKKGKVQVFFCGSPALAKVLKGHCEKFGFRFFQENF
Chain of NADPH oxidase 4 (Homo sapiens) (Q9NPH5 whole entry, looked up): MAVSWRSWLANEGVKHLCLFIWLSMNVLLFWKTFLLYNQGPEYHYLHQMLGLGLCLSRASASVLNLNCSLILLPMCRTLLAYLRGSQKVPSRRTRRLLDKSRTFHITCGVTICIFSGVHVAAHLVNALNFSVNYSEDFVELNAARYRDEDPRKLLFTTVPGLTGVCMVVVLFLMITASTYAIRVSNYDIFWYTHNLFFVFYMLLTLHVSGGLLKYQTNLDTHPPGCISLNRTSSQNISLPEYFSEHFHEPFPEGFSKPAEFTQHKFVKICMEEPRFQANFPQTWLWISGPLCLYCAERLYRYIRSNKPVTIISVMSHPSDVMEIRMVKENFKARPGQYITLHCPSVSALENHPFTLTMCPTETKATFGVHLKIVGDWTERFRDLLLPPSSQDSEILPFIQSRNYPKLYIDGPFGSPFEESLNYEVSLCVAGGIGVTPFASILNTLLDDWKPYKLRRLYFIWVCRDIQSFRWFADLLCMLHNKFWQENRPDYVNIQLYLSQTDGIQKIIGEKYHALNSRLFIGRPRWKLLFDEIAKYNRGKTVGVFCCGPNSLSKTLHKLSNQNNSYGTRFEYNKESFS

In the case of `C=CCN1C(=O)[C@]2(O[C@H](CCn3cc(CCO)nn3)[C@@H]([Si](C)(C)c3ccc(OC)cc3)[C@@H]2C)c2cc(N3C(=O)c4cccc5cccc3c45)ccc21`, the z-score in assay [1] is 0.833 (inactive) and -0.342 (inactive); in assay [3], 24.1 (active); in assay [4], 9.07 (active) and 8.54 (active); in assay [5], -0.152 (inactive) and -1.17 (inactive); in [6] it was 2.04 (inactive) and 1.7 (inactive); in [7] it was 1.04 and 0.347. Moreover, the z-score in assay [8] is 0.823 (inactive) and 1.03 (inactive); in assay [9], 0.265 (inactive) and 0.624 (inactive); in assay [10], -0.371 and -0.152. In addition, the composite z-score in assay [2] is -0.0536 and 0.188.
On to `C=CCN(Cc1ccccc1)C(=O)C(c1cccs1)N(C(=O)/C=C\C(=O)O)c1c(Cl)cccc1CO` (stereo not given), for which the z-score in [1] was -0.608 (inactive) and -0.244 (inactive); in assay [3], -0.152 (inactive) and -0.0214 (inactive); in assay [4] it was 0.0805 (inactive) and 0.266 (inactive); in assay [5], 0.617 (inactive) and -0.39 (inactive); in assay [6], 0.306 (inactive) and 0.109 (inactive); in [7] it was 0.0278 and -0.193. Moreover, the z-score is -0.0842 (inactive) and 0.208 (inactive) in assay [8]; -0.662 (inactive) and -0.417 (inactive) in assay [9]; 0.0528 and 0.284 in assay [10]. Moreover, in assay [2], the composite z-score is -0.855 and -0.191.
In the case of `CCOC(=O)NN=C1C[C@@H](O)[C@@H](O)[C@@H]2[C@@H]3C(=O)N(Cc4ccc5c(c4)OCO5)C(=O)[C@@H]3CC[C@@H]12`, the z-score in assay [1] is 0.806 (inactive); in assay [3] it was 6.5 (inactive); in [4], 1.29 (inactive); in assay [5], 1.34 (inactive); in [6], 0.574 (inactive); in assay [7], -0.403. Besides, the z-score was -0.00897 (inactive) in [8], 0.786 (inactive) in assay [9] and 0.175 in assay [10]. The composite z-score in assay [2] was -0.14.
For `C=CC[C@@H](O)c1ccc(OCCO)cc1`, the z-score was 1.23 (inactive) and 1.38 (inactive) in assay [1]; 3.24 (inactive) and 1.36 (inactive) in assay [3]; -0.971 (inactive) and -1.24 (inactive) in assay [4]; -0.904 (inactive) and -0.902 (inactive) in [5]; -2.02 (inactive) and -2.07 (inactive) in assay [6]; 2.74 and 0.965 in assay [7]. Also, the z-score in assay [8] is -0.976 (inactive) and -0.495 (inactive); in [9], -0.354 (inactive) and -0.393 (inactive); in [10], -1.22 and -0.2. Also, the composite z-score in [2] was -0.259 and -0.191.
Consider `C=CCN(Cc1ccccc1)C(=O)C1N(c2c(Cl)cccc2CO)C(=O)C2C(C(=O)O)C3C=CC21O3` (stereo not given), for which the z-score is 3.44 (inactive) and 0.465 (inactive) in assay [1]; -0.97 (inactive) and 0.504 (inactive) in assay [3]; -0.994 (inactive) and 0.698 (inactive) in assay [4]; -0.847 (inactive) and 0.14 (inactive) in assay [5]; -1.32 (inactive) and 0.357 (inactive) in assay [6]; 1.33 and -0.0264 in assay [7]. The z-score in assay [8] was 0.00151 (inactive) and 0.1 (inactive); in [9], -0.574 (inactive) and -0.406 (inactive); in assay [10], -0.259 and -0.994. Further, the composite z-score in assay [2] was -0.147.
In the case of `C=CCN(C(=O)C1N(C(C)(C)CO)C(=O)C2C(C(=O)O)C3C=CC21O3)C(C)(C)C` (stereo not given), the z-score in assay [1] is -0.497 (inactive) and 0.156 (inactive); in assay [3], -0.455 (inactive) and -0.501 (inactive); in [4], 0.222 (inactive) and 0.135 (inactive); in [5] it was -0.67 (inactive) and -0.452 (inactive); in assay [6], 0.11 (inactive) and -0.11 (inactive); in assay [7] it was -0.356 and -0.316. Further, the z-score in assay [8] is 0.849 (inactive) and 0.0709 (inactive); in [9], -1.48 (inactive) and -2.38 (inactive); in assay [10] it was 0.103 and -0.476. For the same compound, the composite z-score in assay [2] is 0.0026 and -0.316.
For `C=CCN(CCCCC)C(=O)C1N(CCOCCO)C(=O)C2C(C(=O)O)C3C=CC21O3` (stereo not given), the z-score in [1] was -0.657 (inactive) and -0.678 (inactive); in [3], -0.326 (inactive) and 0.243 (inactive); in [4] it was -0.438 (inactive) and -0.392 (inactive); in assay [5], -0.661 (inactive) and -0.448 (inactive); in assay [6], 0.0613 (inactive) and -0.159 (inactive); in assay [7] it was -0.192 and 0.359. Further, the z-score in assay [8] is 0.347 (inactive) and 0.481 (inactive); in [9], -1.7 (inactive) and -1.87 (inactive); in assay [10], 0.569 and 0.0493. In addition, the composite z-score in assay [2] was -0.0518 and -0.0061.
Take `CCN1C(=O)[C@H]2[C@H]3[C@H](O)[C@H](O)CC(=NOC[C@@H](O)COCc4ccco4)[C@@H]3CC[C@H]2C1=O`: the z-score in [1] is -0.423 (inactive) and -0.268 (inactive); in assay [3] it was -0.0538 (inactive) and 1.03 (inactive); in [4] it was -0.0403 (inactive) and 0.0127 (inactive); in [5], -0.534 (inactive) and 1.78 (inactive); in assay [6], -0.21 (inactive) and 0.464 (inactive); in [7] it was 0.485 and 0.312. The z-score in assay [8] is -0.535 (inactive) and 0.394 (inactive); in assay [9] it was -1.86 (inactive) and -0.599 (inactive); in assay [10], -0.844 and -0.174. For the same compound, the composite z-score in assay [2] was -0.0877 and -0.101.
Turning to `C=CCN(CCCCC)C(=O)C1N(C(C)(C)CO)C(=O)C2C(C(=O)O)C3C=CC21O3` (stereo not given), the z-score is -0.548 (inactive) and -0.511 (inactive) in assay [1]; -0.632 (inactive) and -0.588 (inactive) in assay [3]; -0.042 (inactive) and -0.318 (inactive) in assay [4]; -0.694 (inactive) and -1.04 (inactive) in [5]; -0.281 (inactive) and -0.646 (inactive) in assay [6]; 0.0495 and 2.08 in [7]. The z-score in assay [8] is 1.02 (inactive) and 0.298 (inactive); in assay [9] it was -0.188 (inactive) and -0.0857 (inactive); in [10], 0.101 and 0.407. The composite z-score in [2] was -0.717 and -0.18.
